# Bioassay records deposited in PubChem by Broad Institute.
# ALR inh = inhibitors of human sulfhydryl oxidase ALR; purified ALR, DTT oxidation, H2O2 HRP-luminol luminescence; inhibition, % (no concentration beside the values); hit rate 3.8% among 290,000; AID 485317;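 active = mean replicate inhibition above about 79%, with every replicate also reaching it, limit read from the data; inconclusive = only one of the two criteria met; inactive = mean below limit and not every replicate reaching it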
# Target sequence (P55789 whole entry, looked up): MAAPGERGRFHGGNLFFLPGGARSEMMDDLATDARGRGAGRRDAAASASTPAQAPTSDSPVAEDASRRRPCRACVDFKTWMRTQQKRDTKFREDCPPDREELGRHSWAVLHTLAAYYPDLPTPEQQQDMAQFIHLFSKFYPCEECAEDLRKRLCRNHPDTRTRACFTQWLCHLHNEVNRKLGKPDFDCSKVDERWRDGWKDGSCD
# Env fusion inh = inhibitors of HIV Env-mediated cell fusion; HeLa-JRFL Env/CEM21 cell fusion, luciferase; inhibition, % at 12.3 µM; hit rate 1.1% among 360,000; AID 651610;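 active = mean replicate inhibition score of at least 50 and every replicate individually at or above 50; inconclusive = only one of the two criteria met; inactive = mean below 50 and not all replicates reaching 50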;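 also: 0% = plate neutral controls and 100% = maraviroc near 300 nM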
# NSD2 HMT inh = blocks human histone methyltransferase NSD2; AID 743445; NSD2 peptide methylation, AlphaScreen, 120 min; hit rate 0.54% among 310,000; inhibition, % at 12.5 µM; in the data active = inhibition above about 50%
# Casp6 inh = caspase-6 (human) enzyme inhibition. hit rate 0.53% among 350,000. inhibition, % at 12.5 µM. purified caspase-6, Z-VEID-R110 cleavage fluorescence. AID 686996;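 active = mean inhibition across replicates at least about 35%, with every replicate also reaching that limit, limit read from the data; inconclusive = only one of the two criteria met; inactive = neither criterion met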;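 also: 0% = median of neutral control wells and 100% = no fluorescence left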
# Target sequence (P55212 24-179 limits assumed): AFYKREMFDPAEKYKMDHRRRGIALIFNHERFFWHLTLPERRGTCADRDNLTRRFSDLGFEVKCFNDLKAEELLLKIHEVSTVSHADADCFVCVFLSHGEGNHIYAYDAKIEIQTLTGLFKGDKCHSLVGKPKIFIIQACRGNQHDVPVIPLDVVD
# Target sequence (P55212 194-293 limits assumed): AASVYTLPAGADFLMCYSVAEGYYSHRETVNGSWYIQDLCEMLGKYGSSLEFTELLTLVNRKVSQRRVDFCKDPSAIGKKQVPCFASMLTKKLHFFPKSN
# PglD inh = PglD (C. jejuni) enzyme inhibition; purified PglD enzyme, DTNB colorimetric CoA detection; hit rate 0.098% among 360,000; inhibition, % at 12.5 µM; in the data active = inhibition above about 16%, passing the limit was not always enough; inconclusive = no clear call, values can overlap the other calls
# F508del corr = CFTR F508del correction in bronchial cells | AID 720511 | activity (quench increase), % at 7.58 µM | hit rate 0.36% among 350,000 | CFBE cells, YFP halide quenching; stimulated with forskolin plus potentiator P3; % fluorescence drop versus neutral controls;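 active = mean added fluorescence quench of at least 8% versus neutral control, with both replicates also reaching 8%; inconclusive = only one of the mean or replicate conditions met; inactive = mean below 8% and not both replicates reaching 8%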;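 also: cells transiently co-express mutant CFTR-F508del with the halide-sensitive YFP; corrector assay measuring rescue of mutant channel to the surface after 24 h compound exposure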
# * hit, by the source's call; ? = inconclusive; / = no result given; [ ] = dose if it differs, or a comment. Sampled rows, rich in hits. Any-hit rate of the full collection: about 4.1%.
SMILES,ALR inh,Env fusion inh,NSD2 HMT inh,Casp6 inh,PglD inh,F508del corr
CCn1c(CSc2nccn2C)nc2cc(C(=O)O)ccc21,98*,/,/,4,-2,/
CCn1c(-c2ccco2)nc2ccccc21,6,-72,-3,/,4,/
C[C@@H]1CN([C@@H](C)CO)S(=O)(=O)c2ccc(-c3ccccc3)cc2O[C@@H]1CN(C)C(=O)Cc1ccccc1,/,-71[16.7 µM],/,-1,4,/
Cc1noc(C)c1S(=O)(=O)Nc1ccc2c(c1)C(=O)N([C@H](C)CO)C[C@H](C)[C@H](CN(C)C(=O)Nc1ccc3c(c1)OCO3)O2,/,/,/,2,-11,0
Nc1nc(N2CCN(c3ccccc3)CC2)n[nH]1,100*,-12,-2,-4,-4,-4
O=[N+]([O-])c1cccc(Cl)c1NCCNc1ncc(C(F)(F)F)cc1Cl,100*,/,1,/,3,/
Cn1ncc2c(Nc3ccc(Br)cc3)nc(Nc3ccc(Br)cc3)nc21,0,13,-1,-3,1,-1
C/C=C/c1ccc2c(c1)O[C@@H](CN(C)C(=O)NC(C)C)[C@@H](C)CN([C@@H](C)CO)S2(=O)=O,/,6[16.7 µM],/,1,0,4
COc1ccccc1CNC(=O)C[C@H]1C=C[C@H](NC(C)=O)[C@H](CO)O1,/,-11[16.7 µM],/,-3,1,2
C[C@@H]1CN([C@@H](C)CO)C(=O)c2cc(-c3cccc(F)c3)cnc2O[C@@H]1CN(C)C(=O)C1CC1,/,-9[16.7 µM],/,/,/,-3
C[C@@H]1CCCCO[C@@H](CN(C)Cc2ccc(C(F)(F)F)cc2)[C@H](C)CN([C@@H](C)CO)C(=O)c2cc(NC(=O)C3CCCCC3)ccc2O1,/,17[16.7 µM],/,/,-3,-3
CCC12CN(S(=O)(=O)c3ccc(C)cc3)CC(CC)(CN(S(=O)(=O)c3ccc(C)cc3)C1)C2=O,-1,109*,-2,/,-14,/
Cc1noc(C)c1NC(=O)N(C)C[C@H]1OCCCC[C@H](C)Oc2ccc(NC(=O)Nc3cccc4ccccc34)cc2C(=O)N([C@H](C)CO)C[C@@H]1C,/,23[16.7 µM],/,/,-1,-1
Cc1ccccc1NC(=O)Nc1nc(C(N)Cc2ccccc2)cs1 (stereo unspecified),/,8,5,3,4,3
C[C@@H]1CN([C@H](C)CO)C(=O)c2cc(C#CC3CC3)cnc2O[C@H]1CN(C)C(=O)C1CCCCC1,/,17[16.7 µM],/,/,/,-1
Cn1ccnc1SCC(=O)c1ccc2ccccc2c1,99*,-39,37,2,/,-1
CO[C@H]1CN(C)C(=O)c2cc(NC(=O)Nc3ccccc3)ccc2OC[C@H](C)N(C(=O)CC2CC2)C[C@@H]1C,/,-57[16.7 µM],/,/,2,1
C[C@@H]1CN([C@@H](C)CO)S(=O)(=O)c2ccc(C#CCN(C)C)cc2O[C@H]1CN(C)Cc1cccnc1,/,-24[16.7 µM],/,-1,-4,1
CCCCC[C@@H](C)N1C[C@H](COCc2ccccc2)Oc2cc(N3CCC[C@H]3C(N)=O)ccc2S1(=O)=O,/,76*,/,-1,/,-2
CN(C)C(=O)c1cccc(-c2ccc([C@@H]3[C@@H](C#N)N(C(=O)C4CCCC4)[C@@H]3CO)cc2)c1,/,/,/,1,/,3
O=C(O)c1cc(-c2ccc(-c3c(-c4ccc5c(c4)OCO5)noc3-c3ccsc3)cc2)nc2ccccc12,10,-52,/,37*,2,1
CSc1ccccc1CNc1nc(NCC2CC2)nc2ccsc12,/,56*,3,1,-2,-12
C[C@@H]1CN([C@H](C)CO)C(=O)c2cc(NC(=O)C3CCCCC3)ccc2O[C@@H](C)CCCCO[C@@H]1CN(C)C(=O)Cc1ccccc1,/,9[16.7 µM],/,/,1,2
COc1ccccc1C(=O)NC(=S)Nc1ccc(NC(=O)c2ccco2)cc1,-7,3,-5,0,3,-2
C[C@H]1CNC(=O)c2c(C(=O)Nc3ccc(CNC(=O)OC(C)(C)C)cc3)ncn21,/,?,/,-3,4,12*
SMILES,ALR inh,Env fusion inh,NSD2 HMT inh,Casp6 inh,PglD inh,F508del corr
COc1ccc(S(=O)(=O)Nc2ccc3c(c2)C(=O)N([C@@H](C)CO)C[C@H](C)[C@@H](CN(C)C(=O)Nc2ccc(F)cc2)OCCCC[C@@H](C)O3)cc1,/,-51[16.7 µM],/,1,5,-2
CCOc1cc(/C=C(/NC(C)=O)C(=O)O)cc(Cl)c1OCc1cccc(Br)c1,?,-1,12,39*,0,-2
NC(=O)Cn1cc(C(=O)C(=O)N2CCOCC2)c2ccccc21,-8,-4,-1,45*,-2,-4
CCCCC/C=C\C/C=C\C/C=C\CCCCC(=O)O,69,2,/,40*,-3,9.0*
C[C@@H]1CN([C@@H](C)CO)C(=O)Cc2cc(NS(=O)(=O)c3cccs3)ccc2O[C@H]1CN(C)Cc1ccc(C(F)(F)F)cc1,/,78*[16.7 µM],/,2,-3,2
CCOCCCNC(=S)Nc1ccc2nc(N3CCOCC3)cc(C)c2c1,99*,-2,37,8,5,1
CCN(CCNC(=O)c1ccc(C#N)cc1)c1cccc(C)c1,98*,/,25,/,-5,/
COc1ccc(-c2[nH]c(-c3ccccc3)nc2SCC(=O)Nc2nccs2)cc1,98*,-4,/,1,-2,0
C/C(=N\NC(=O)c1cccc(N/N=C(\C)c2ccncc2)c1)c1ccncc1,99*,-21,0,/,/,/
Cc1cc(=O)[nH]c(SCC(=O)c2ccc(O)c(O)c2)n1,99*,2,24,36*,2,-1
Cc1ccc(/C(N)=N/OC(=O)c2ccc3ccccc3c2)cc1,-7,-99,-1,55*,-2,-1
Cc1ccc(-c2nc(CS(=O)(=O)CC(=O)N3CCCCCC3)c(C)o2)cc1,95*,51*,/,3,1,-4
Cc1ccc(S(=O)(=O)N(C)C[C@@H]2Oc3ccc(NS(=O)(=O)c4ccc(F)cc4)cc3C(=O)N([C@@H](C)CO)C[C@H]2C)cc1,/,13[16.7 µM],/,/,-1,-1
COc1ccc(NC(=O)N(C)C[C@@H]2OCCCC[C@H](C)Oc3ccc(NC(=O)Nc4c(C)noc4C)cc3C(=O)N([C@@H](C)CO)C[C@@H]2C)cc1,/,-7[16.7 µM],/,-2,-2,-3
Cc1cc(C(=O)Nc2nc3c(C)cccc3s2)c(C)o1,95*,/,-1,/,/,/
CCn1c(=O)c(=O)[nH]c2cc(C(=O)NC(C)c3ccc(S(N)(=O)=O)cc3)ccc21 (stereo unspecified),97*,16,0,1,-8,-1
COc1ccccc1CNc1nc(NCCOc2ccccc2Cl)c2sccc2n1,/,72*,1,1,5,-3
C[C@@H]1CN([C@@H](C)CO)C(=O)c2c(c3ccccc3n2C)-c2ccccc2CO[C@@H]1CN(C)C(=O)CCC(F)(F)F,/,-15[16.7 µM],/,-1,0,2
CCn1c(SCC(=O)Nc2nc(C)c(C)s2)nnc1-c1cccs1,6,36,-2,/,0,/
Cc1ccc2c(C)nc(Nc3nc(CSc4nnnn4-c4ccccc4)cc(=O)[nH]3)nc2c1,-2,70*,-2,/,/,/
CCCC(=O)N1CC2(CCN(C(=O)Nc3cccc(F)c3)CC2)c2c(n(C)c3cc(OC)ccc23)[C@@H]1CO,/,/,/,/,/,-1
COc1cccc(CN2CC3(CN(C)C3)c3c(n(C)c4cc(OC)ccc34)[C@@H]2CO)c1,/,/,/,/,/,0
O=C(NCc1cccnc1)Nc1ccc2c(c1)OCO2,-5,-11,9,-1,/,5
Cn1c(CO)nc2cc(N)ccc21,80*,0,-3,/,/,/
CCOc1ccc(-n2c(SCC(N)=O)nc3sc4c(c3c2=O)CCN(C)C4)cc1,/,-5,3,0,0,1
CCn1cc(C(=O)O)c(=O)c2cc(F)c(N3CCN(C(=S)NC(=O)c4ccc(F)cc4)CC3)cc21,1,-1,2,-2,6,6
Nc1ccccc1OCCOc1ccccc1N,8,-15,-1,-3,-5,0
O=S(=O)(Cc1ccccc1)N1CCCCN2[C@H](C1)[C@@H](c1ccc(C#Cc3ccccc3)cc1)[C@@H]2CO,/,/,/,0,-2,8.0*
